TbREL1 primary – TbREL1 inhibition, primary screen. P86926. AID 1117264. inhibition, % at 9.66 µM. actives 0.49% (n = 89,000). TbREL1 RNA ligation, FRET fluorescence;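 active means inhibition above the mean inhibition across all screened compounds plus 3 SD, cut at about 11% in these data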
Target sequence (P86926 whole entry, looked up): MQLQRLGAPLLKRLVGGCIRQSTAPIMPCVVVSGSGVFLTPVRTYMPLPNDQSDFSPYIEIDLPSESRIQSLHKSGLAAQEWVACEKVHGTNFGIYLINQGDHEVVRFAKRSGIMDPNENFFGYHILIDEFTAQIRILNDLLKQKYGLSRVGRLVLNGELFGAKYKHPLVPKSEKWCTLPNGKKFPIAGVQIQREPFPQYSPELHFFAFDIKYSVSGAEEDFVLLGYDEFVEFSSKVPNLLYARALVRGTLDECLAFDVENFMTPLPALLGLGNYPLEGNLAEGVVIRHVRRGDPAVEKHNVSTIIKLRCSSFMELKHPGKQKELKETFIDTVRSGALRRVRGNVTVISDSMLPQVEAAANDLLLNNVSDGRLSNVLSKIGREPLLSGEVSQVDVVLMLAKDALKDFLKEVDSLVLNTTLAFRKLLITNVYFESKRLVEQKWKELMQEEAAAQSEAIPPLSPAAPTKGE
TbREL1 conf – TbREL1 inhibition, confirmation; shares compounds with TbREL1 primary; TbREL1 RNA ligation, FRET fluorescence; inhibition, % at 9.66 µM; actives 37% (n = 390); AID 1117282;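 active means mean inhibition across replicates above a set limit taken from the earlier primary screen, cut at about 11% in these data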
A number is an active result; – = inactive. Shown is part of a subset that was picked to be rich in hits.

SMILES	TbREL1 primary	others
COc1cc(Br)cc2cc(C(=O)N3CCN(c4ccccn4)CC3)c(=O)oc12	–
CN1CCN(C(=S)Nc2ccc([N+](=O)[O-])cc2)CC1	–
CN(Cc1ccc(F)cc1)C(=O)c1cccc2c1C(=O)N(Cc1cccnc1)C2	–
Cc1cc(=O)c(C(=O)O)nn1-c1ccccc1[N+](=O)[O-]	–
CCOC(=O)CC[C@@]1(C(=O)OCC)C[C@@H](CC(=O)NCC23CC4CC(CC(C4)C2)C3)C(=O)N2CCCC=C21	–
CN(C)CCCN(C(=O)c1ccc(C(=O)c2ccccc2)cc1)c1nc2cc3c(cc2s1)OCCO3	12	TbREL1 conf=–
CCC[C@H]1[C@@H](NC(=O)c2cccc(N(C)C)c2)CC[C@@]23CCCN2C(=O)CCC[C@@H]13	–
Cc1ccccc1CNC1CCC12CCC(c1ccccc1)CC2 (centres undefined)	–
Nc1nc(Nc2cccc(Cl)c2)nc(NCCO)c1[N+](=O)[O-]	–
COC(=O)C1=C(C)N(Cc2ccccc2C(F)(F)F)C(=NCc2ccc3c(c2)OCO3)NC1c1ccccc1 (centres undefined)	12	TbREL1 conf=14
COC(=O)C1CN(Cc2ccccc2)CCS(=O)(=O)N1Cc1cccc(Cl)c1 (centres undefined)	–
CCOC(=O)C1(Cc2ccccc2)CCN(Cc2ccccc2[N+](=O)[O-])CC1	–
CCc1noc(C)c1C(=O)N1CCN(CC(=O)OC)CC1	–
Cc1cc(=O)[nH]c(SCC(=O)Nc2ccc(F)c(F)c2)n1	–
O=S(=O)(c1cccc2cccnc12)N1CCC(c2cn3ccccc3n2)CC1	–
COc1ccc(NC(=S)N(CCCN2CCCC2)Cc2cccs2)cc1	–
COC(=O)c1cc(NC(=O)C(C)c2ccc(CC(C)C)cc2)ccc1O (centres undefined)	–
O=C(c1ccc(-c2ccccc2)cc1)N1CCC(C(=O)N2CCCC2)CC1	–
Oc1ccc(-c2cn3c(n2)SCC3)cc1	–
CC(=O)c1ccc(NS(=O)(=O)c2ccccc2)cc1	–
O=C(NNc1cc(Cl)ccc1Cl)C1CCC1	91.4	TbREL1 conf=–
Nc1cc(S(=O)(=O)O)cc([N+](=O)[O-])c1O	21.4	TbREL1 conf=58.7
Cc1onc(-c2ccccc2)c1C(=O)N(C)CCc1ccccn1	–
COc1ccccc1CC(=O)NCCN1C(=O)C2C3C=CC(C3)C2C1=O (centres undefined)	–
CCOc1ccc(C(=O)Cc2ccc3oc(C(=O)O)cc3c2)c(O)c1	–
SMILES	TbREL1 primary	others
CCC(=O)Nc1ccc(C(=O)NNC(=O)c2ccccc2)cc1	–
COc1ccc(N2C[C@@]3(O)CC[C@@H](O)[C@@H](OC)[C@@H]3[C@@](C)(O)[C@@H]2CC=C(C)C)cc1	–
O=C(Nc1ccc(Br)cc1)OC1CC2CC1[C@H]1CCCCN1[C@H]2Cc1ccccc1 (some centres undefined)	–
COc1ccc(C(=O)CSc2nnc(-c3cccs3)o2)cc1OC	–
Cc1nc2c(C)[n+](CC(=O)c3ccccc3)ccc2n1C	–
COc1ccc(C=Nn2c(-c3n[nH]c4c3CCC4)n[nH]c2=S)cc1OCc1ccccc1	–
O=C(CCc1nc(-c2ccccc2F)no1)NCCc1ccccc1F	–
O=S(=O)(c1cccs1)N1CCN(c2cccc(Cl)c2)CC1	–
S=C(Nc1cccc(Cl)c1)N(CCCN1CCCC1)Cc1cccn1Cc1ccc(Cl)cc1	11	TbREL1 conf=–
CC(=O)Nc1sc2c(c1-c1nc3ccccc3s1)CCN(C(C)C)CC2	–
Cc1ccc(S(=O)(=O)N2CCCC2C(=O)N2CCN(c3ccccc3)CC2)cc1C (centres undefined)	–
COc1ccccc1-c1c(C)nn2c(N3CCC(C(N)=O)CC3)cc(C)nc12	–
Cc1ccc(OCCn2c(=O)sc3ccccc32)cc1	–
O=C(NC1CC[C@@]23CCCN2C(=O)CCC[C@H]3C1)c1ccccc1 (some centres undefined)	–
CCNC(=S)NNC(=O)CSc1nc2ccccc2c(=O)n1-c1ccc(Cl)cc1	–
C#CCNC(=O)C[C@H]1C[C@@]2(C(=O)OC)C(=C[C@H](C3CCCC3)O[C@@H]2C)N(Cc2ccc(Cl)cc2Cl)C1=O	–
O=C(NCCc1ccccc1)OCc1cn(-c2cccc(Cl)c2)nn1	–
CC1=C[C@]2(CN(CC3CC3)C3=N[C@H](c4ccccc4)CC(=O)N32)n2c(=O)n(-c3ccccc3)c(=O)n2C1	–
CCN1C(=NCc2ccc(OC)cc2)N[C@@H](c2ccccc2)[C@H](C(=O)OC)[C@H]1C	–
Cc1[nH]c2ccccc2c1CC(=O)Nc1ccc(Nc2cccnc2)c(-c2ccc(OC(F)(F)F)cc2)c1	–
Oc1ccccc1/C=N/Nc1cc(N2CCCC2)nc(N2CCCC2)n1	19.4	TbREL1 conf=38.0
COc1ccc(C(C(=O)N(C)C2CCCC2)N(Cc2ccc(F)cc2)C(=O)c2cc(C)on2)cc1OC (centres undefined)	–
O=C(O)C1CC=CCC1C(=O)Nc1cc(Cl)ccc1Cl (centres undefined)	–
C#CCOCCOCCOCCNc1nc(N2CCOCC2)nc(N2CCN(C(=O)[C@H](CCC(=O)O)n3cc(C(N)CO)nn3)CC2)n1 (some centres undefined)	16	TbREL1 conf=–
COC(=O)C1=C(C)N(Cc2ccccc2C(F)(F)F)C(=NCc2ccc3c(c2)OCO3)NC1c1ccc(C(F)(F)F)cc1 (centres undefined)	14	TbREL1 conf=21
SMILES	TbREL1 primary	others
COc1ccc(/C=C/S(=O)(=O)NCC(C)C)c(CNC(=O)OC(C)(C)C)c1	–
Cc1cc(C(N)=O)c2ccccc2n1	–
OCCNCCOCCOc1ccccc1-c1ccccc1	–
Cc1ccc(C(=O)C[n+]2cc(-c3ccc(C)cc3)n3c2CCCCC3)cc1	–
C#CCOCCOCCOCCNc1nc(N2CCN(C(=O)[C@H]([C@@H](C)CC)n3cc([C@@H](N)Cc4ccc(O)cc4)nn3)CC2)nc(N2CCN(C(=O)[C@H]([C@@H](C)CC)n3cc([C@@H](N)Cc4ccc(O)cc4)nn3)CC2)n1	–
O=C(c1ccccc1)c1nnc(-c2ccccc2F)o1	–
O=C(C1CCCN1S(=O)(=O)c1cccc([N+](=O)[O-])c1)N1CCN(c2ccccc2)CC1 (centres undefined)	–
O=C(CSc1nnc(-c2cnccn2)n1-c1ccccc1)c1ccc(F)cc1	–
COc1cc2c(cc1OC)C(c1ccc(-c3ccc(Cl)c(Cl)c3)o1)=NCC2	14	TbREL1 conf=24
C=CCc1ccc(OCCOCCOc2ccccc2[N+](=O)[O-])c(OC)c1	–
C=CCN=C1NC(c2ccccc2)C(C(=O)OC)=C(C)N1Cc1ccccc1C(F)(F)F (centres undefined)	–
COC(=O)[C@]12C[C@H](CC(=O)N3CCN(C(=O)c4ccco4)CC3)C(=O)N(Cc3ccco3)C1=C[C@H](COCc1ccccc1)O[C@@H]2C	–
CC(COc1ccc(C#N)cc1)CN1CCC(C(O)(c2ccccc2)c2ccccc2)CC1 (centres undefined)	–
O=C(c1ccccc1-c1nc(-c2ccc(F)cc2)no1)N1CCCC1	–
COc1ccccc1C(CC(=O)c1ccccc1)C(=O)c1ccccc1 (centres undefined)	11	TbREL1 conf=–
CCCc1ccc(-c2cc(NC(=O)Cc3c(C)[nH]c4ccccc34)ccc2Nc2cccnc2)cc1	–
CC(C)(C)NC(=O)[C@H](c1cccnc1)N(C(=O)c1ccco1)c1ccc(C(C)(C)C)cc1	–
O=C(N/N=C/c1ccc(OC(=O)c2ccccc2Cl)cc1)c1cc(O)cc(O)c1	12	TbREL1 conf=19
CC(C)n1nnnc1C1(C)CSCC(=O)N1Cc1cccc(F)c1 (centres undefined)	–
Cc1nc(S/C(=C\c2ccc(OCc3ccccc3Cl)cc2)C(=O)O)n[nH]1	–
O=C(O)CN1C(=O)SC(Nc2ccc(Cl)cc2)C1=O (centres undefined)	11	TbREL1 conf=–
